Outcome and AC50 data for 10 compounds are collected here from PubChem BioAssay (EPA / NIEHS).

Settings in all cases: primary human HUVEC with PBMC; actives raise or lower the signal
Read-out in assay [1]: Macrophage colony-stimulating factor (MCSF), CSF1 (gene 1435)
The experiment in a line: BSK_LPS_MCSF: BioMAP Diversity Plus: LPS Assay for Macrophage colony-stimulating factor (MCSF) Biomarker Activity (AID 2283083). The procedure, abridged: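 Compound is added to a human vascular primary co-culture of umbilical vein endothelium and blood mononuclear cells. After 24 h, M-CSF is quantified by ELISA. Signal changes are fitted in both directions against DMSO.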

Read-out in assay [2]: Tissue Factor, F3 (gene 2152)
The experiment in a line: BSK_LPS_TissueFactor: BioMAP Diversity Plus: LPS Assay for Tissue Factor Biomarker Activity (AID 2283084). The procedure, abridged:
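In this co-culture system of umbilical vein endothelium with PBMC, stimulated with LPS, cell-surface CD142 is detected by ELISA at 24 h. Endpoint values derive from bidirectional fitting, DMSO serving as baseline.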

Read-out in assay [3]: Tumor necrosis factor (Homo sapiens) (UniProt P01375)
Description: BSK_LPS_TNFa: BioMAP Diversity Plus: LPS Assay for Tumour Necrosis Factor alpha (TNFa) Biomarker Activity (AID 2283085).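 As to AC50: TNFa protein level quantified by ELISA in the co-culture.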 The procedure, abridged:
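Cells (umbilical vein endothelium plus peripheral blood mononuclear cells) were dosed with chemical, incubated 24 h, then TNFa was quantified by ELISA; values derive from bidirectional fitting with DMSO as baseline.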

Read-out in assay [4]: Vascular cell adhesion molecule 1 (VCAM1), VCAM1 (gene 7412)
The experiment in a line: BSK_LPS_VCAM1: BioMAP Diversity Plus: LPS Assay for Vascular cell adhesion molecule 1 (VCAM1) Biomarker Activity (AID 2283086). An outline of the steps:
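Cells are dosed in an LPS-stimulated endothelial/mononuclear co-culture and, after 24 h, VCAM-1 is quantified by ELISA. Activity in either direction is fitted relative to the DMSO negative control.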

Read-out in another assay: CD38, CD38 (gene 952)
Description: BSK_SAg_CD38: BioMAP Diversity Plus: SAg Assay for CD38 Biomarker Activity (AID 2283087). An outline of the steps: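 CD38 quantified by ELISA (fluorescence) in a superantigen-activated endothelial cell–PBMC co-culture at 24 h post-dose. Activity fitted in both directions relative to DMSO; parallel SRB and Alamar Blue cytotoxicity read-outs.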

Read-out in a further assay: CD40, CD40 (gene 958)
Description: BSK_SAg_CD40: BioMAP Diversity Plus: SAg Assay for CD40 Biomarker Activity (AID 2283088). An outline of the steps: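 Fluorescence ELISA read-out of CD40 from umbilical vein endothelium plus peripheral blood mononuclear cells, sampled 24 h after dosing. Values come from bidirectional curve fitting with DMSO as baseline.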

Read-out in another assay: CD69, CD69 (gene 969)
Description: BSK_SAg_CD69: BioMAP Diversity Plus: SAg Assay for CD69 Biomarker Activity (AID 2283089).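 As to AC50: cell surface CD69 protein quantified by ELISA with fluorescence detection.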 An outline of the steps: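 Primary human vascular co-culture (umbilical vein endothelium with peripheral blood mononuclear cells) exposed to test chemical for 24 h. CD69 levels quantified by fluorescence ELISA; DMSO served as negative control for bidirectional fitting.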

Read-out in assay [5]: Monocyte Chemoattractant Protein-1 (MCP1), CCL2 (gene 6347)
Description: BSK_SAg_MCP1: BioMAP Diversity Plus: SAg Assay for Monocyte Chemoattractant Protein-1 (MCP1) Biomarker Activity (AID 2283090). The procedure, abridged: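 Values derive from bidirectional fitting of ELISA-measured MCP1 against DMSO controls. Readings were taken 24 h after dosing human vascular endothelial cells co-cultured with peripheral blood mononuclear cells under superantigen stimulation.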

Read-out in assay [6]: E-selectin (Homo sapiens) (UniProt P16581)
Description: BSK_SAg_Eselectin: BioMAP Diversity Plus: SAg Assay for Eselectin Biomarker Activity (AID 2283091). The procedure, abridged:
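Primary human endothelial cells and peripheral blood mononuclear cells were co-cultured and exposed to chemical for 24 hours. E-selectin levels were then quantified by ELISA, with bidirectional curve fitting normalised to DMSO controls.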

Read-out in assay [7]: Monokine induced gamma interferon (MIG), CXCL9 (gene 4283)
The experiment in a line: BSK_SAg_MIG: BioMAP Diversity Plus: SAg Assay for Monokine induced gamma interferon (MIG) Biomarker Activity (AID 2283092). An outline of the steps: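 Endothelial cells and PBMC were co-cultured, exposed to test chemicals, and sampled 24 h later. MIG was measured by ELISA, and responses were fitted in both directions relative to DMSO.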

Each structure is given as a SMILES string. Calls of active or inactive are those of the source. The calls were made as follows: active = hit-call score of the fitted dose curve at least 0.9, where 1 is the maximum; inactive = score below 0.9.

Chain of Tumor necrosis factor (Homo sapiens) (P01375 whole entry, looked up): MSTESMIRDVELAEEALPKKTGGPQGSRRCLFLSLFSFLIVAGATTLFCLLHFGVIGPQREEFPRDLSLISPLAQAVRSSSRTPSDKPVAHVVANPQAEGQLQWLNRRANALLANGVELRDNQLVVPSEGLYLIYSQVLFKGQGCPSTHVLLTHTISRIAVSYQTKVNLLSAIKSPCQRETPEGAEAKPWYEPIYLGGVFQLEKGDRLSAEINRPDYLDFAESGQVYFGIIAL
Chain of E-selectin (Homo sapiens) (P16581 whole entry, looked up): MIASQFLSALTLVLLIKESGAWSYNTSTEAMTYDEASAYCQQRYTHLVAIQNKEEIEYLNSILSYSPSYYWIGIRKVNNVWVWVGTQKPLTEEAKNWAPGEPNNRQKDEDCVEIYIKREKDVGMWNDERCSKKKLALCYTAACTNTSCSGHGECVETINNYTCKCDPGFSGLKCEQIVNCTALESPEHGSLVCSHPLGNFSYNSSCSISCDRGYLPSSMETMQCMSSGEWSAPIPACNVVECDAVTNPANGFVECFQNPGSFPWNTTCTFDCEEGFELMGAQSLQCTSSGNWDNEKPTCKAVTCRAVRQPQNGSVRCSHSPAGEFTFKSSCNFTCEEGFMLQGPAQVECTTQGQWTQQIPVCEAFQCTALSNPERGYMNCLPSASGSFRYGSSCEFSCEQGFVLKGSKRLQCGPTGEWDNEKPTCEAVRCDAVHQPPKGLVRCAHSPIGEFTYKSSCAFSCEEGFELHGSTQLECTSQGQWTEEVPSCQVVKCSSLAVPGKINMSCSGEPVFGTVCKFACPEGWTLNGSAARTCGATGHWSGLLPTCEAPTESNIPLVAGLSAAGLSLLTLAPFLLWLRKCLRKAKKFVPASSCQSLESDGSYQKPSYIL

As for `COc1cc(Cl)c(OC)cc1N`, the outcome in assay [1] was “inactive”; in assay [2] it was “inactive”; in [3] it was “inactive”; in [4] it was “inactive”; with CD38, CD38 (gene 952), “inactive”; in the assay with CD40, CD40 (gene 958), “inactive”. For the same compound, the outcome in the assay with CD69, CD69 (gene 969) is “inactive”; in assay [5], “inactive”; in assay [6] it was “inactive”; in [7], “inactive”.
As for `Clc1cc(Cl)c(-c2c(Cl)c(Cl)cc(Cl)c2Cl)cc1Cl`, the AC50 (as a rule, the concentration at which the activity in the assay is half-maximal) in assay [1] was 1.98 µM (active); in [4], 3.5 µM (active); in the assay with CD38, CD38 (gene 952) it was 15.6 µM (active); with CD40, CD40 (gene 958) it was 16.3 µM (active); with CD69, CD69 (gene 969), 10 µM (active); in [6] it was 14.9 µM (active). Moreover, the result in assay [2], in [3], in assay [5] and in [7] was inactive.
As to `CCCCCC(C=O)=Cc1ccccc1`, the AC50 in assay [1] is 33.3 µM (active); in assay [4], 30.4 µM (active). Further, the outcome in assay [2] is “inactive”; in [3], “inactive”; in the assay with CD38, CD38 (gene 952), “inactive”; with CD40, CD40 (gene 958) it was “inactive”; with CD69, CD69 (gene 969), “inactive”; in [5], “inactive”. Moreover, the outcome in assay [6] and in [7] was inactive.
On to `CC(CN=Cc1ccccc1O)N=Cc1ccccc1O` (stereo not given), for which the outcome in assay [1] is “inactive”; in assay [2] it was “inactive”; in assay [3] it was “inactive”; in [4], “inactive”; with CD38, CD38 (gene 952), “inactive”; in the assay with CD40, CD40 (gene 958), “inactive”. Moreover, the outcome in the assay with CD69, CD69 (gene 969) was “inactive”; in [5] it was “inactive”; in assay [6], “inactive”; in [7], “inactive”.
Turning to `CS(=O)(=O)OCCCCOS(C)(=O)=O`, the outcome in [1] was “inactive”; in [2] it was “inactive”; in assay [3], “inactive”; in assay [4] it was “inactive”; with CD38, CD38 (gene 952), “inactive”; in the assay with CD40, CD40 (gene 958), “inactive”. The outcome was “inactive” with CD69, CD69 (gene 969); “inactive” in assay [5]; “inactive” in assay [6]; “inactive” in assay [7].
`c1ccc(Oc2ccccc2)cc1`: the outcome is “inactive” in assay [1]; “inactive” in assay [2]; “inactive” in assay [3]; “inactive” in assay [4]; “inactive” with CD38, CD38 (gene 952); “inactive” with CD40, CD40 (gene 958). Further, the outcome with CD69, CD69 (gene 969) is “inactive”; in [5], “inactive”; in assay [6], “inactive”; in assay [7], “inactive”.
`CCCCN(CCCC)C(=O)N(CCCC)CCCC`: the AC50 was 20 µM (active) in assay [1]; 20 µM (active) in assay [2]; 9.7 µM (active) in assay [3]; 24.7 µM (active) in assay [4]; 20 µM (active) in the assay with CD40, CD40 (gene 958); 11.2 µM (active) in the assay with CD69, CD69 (gene 969). Besides, the AC50 in assay [5] is 20 µM (active); in assay [6] it was 9.94 µM (active). In addition, the outcome with CD38, CD38 (gene 952) is “inactive”; in [7] it was “inactive”.
As to `COc1ccc(CCN2CCC(Nc3nc4ccccc4n3Cc3ccc(F)cc3)CC2)cc1`, the outcome in [1] is “inactive”; in assay [2] it was “inactive”; in assay [3], “inactive”; in [4] it was “inactive”; in the assay with CD40, CD40 (gene 958) it was “inactive”; in assay [5] it was “inactive”. In addition, the result in assay [6] and in assay [7] was inactive. Moreover, the AC50 in the assay with CD38, CD38 (gene 952) is 5 µM (active); in the assay with CD69, CD69 (gene 969), 5 µM (active).
On to `IC(I)I`, for which the outcome in [1] was “inactive”; in assay [2], “inactive”; in [3], “inactive”; in assay [4], “inactive”; with CD38, CD38 (gene 952) it was “inactive”; in the assay with CD40, CD40 (gene 958) it was “inactive”. Moreover, the outcome was “inactive” with CD69, CD69 (gene 969); “inactive” in assay [5]; “inactive” in assay [6]; “inactive” in assay [7].
On to `CSCCC=O`, for which the outcome in assay [1] was “inactive”; in assay [2] it was “inactive”; in assay [3] it was “inactive”; in assay [4], “inactive”; with CD38, CD38 (gene 952), “inactive”; with CD40, CD40 (gene 958), “inactive”. For the same compound, the outcome in the assay with CD69, CD69 (gene 969) was “inactive”; in assay [5], “inactive”; in assay [6] it was “inactive”; in assay [7], “inactive”.
